Experiment in all cases: NCI-60 one-dose screen, 48 h (100 = growth as untreated, 0 = no growth, -100 = all killed)
Common to all, as to details: 10 µM unless noted

Assay [1] has as its system BT-549 breast.
For assay [2], the system named is MDA-MB-435 melanoma.
Assay [3] relates to SW-620 colon.
Assay [4] concerns MCF7 breast.
In assay [5] the test system is HCT-116 colon.
Assay [6] has as its system HCC-2998 colon.
Assay [7] concerns KM12 colon.

The panel holds about 83,000 compounds, 20% with a hit somewhere; the sample as a whole holds those more often.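 The endpoint reported here, percent growth, reads 100 for growth as untreated, 0 for no net growth and -100 for all cells dead.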 Values without a mark were called inactive. Active and inactive are the calls of the source. Rule for the calls: active = growth percent below 10; inactive = the rest.

For `COc1cc2nc(-c3ccc(Cl)cc3)cc(OCCCNCC3CCCO3)c2cc1OC` (configuration not stated), the growth in assay [1] was 87.7%; in assay [2], 12.4%; in assay [3], 54.3%; in assay [4], 36%; in assay [5] it was 25.1%; in assay [6], 70.6%.
With `COc1ccc(C(=O)c2cc(C(=O)/C=C/c3c(Cl)cccc3Cl)c3cc(C)ccn23)cc1`, the growth in assay [1] was 119%; in assay [2], 99.6%; in assay [3], 95.5%; in assay [4] it was 98%; in assay [5], 99.8%.
With `C=CCSc1ccc2c(c1)C(N1CCNCC1)=Nc1ccccc1O2`, the growth in assay [1] was 106% [8.25 µM]; in assay [2] it was 68% [8.25 µM]; in assay [3], 73.4% [8.25 µM]; in assay [4] it was 59.2% [8.25 µM]; in assay [5], 55.1% [8.25 µM]; in assay [6], -14.8% [8.25 µM] (active).
Take `COc1ccc(Cc2nn(CC(=O)N/N=C/c3ccc(Cl)cc3)c(=O)c3c(C)noc23)cc1`: the growth in assay [1] was 93.9%; in assay [2], 94.5%; in assay [3] it was 69%; in assay [4], 83.5%; in assay [5], 36.4%.
For `COc1ccc(N/N=C/c2c(-c3ccc(S(C)(=O)=O)cc3)nc3ccccn23)cc1`, the growth is 60.5% in assay [1]; 34.1% in assay [2]; 30.1% in assay [3]; 24.3% in assay [4]; 32.5% in assay [5]; 49.3% in assay [6].
On to `COC(=O)C1CN(S(=O)(=O)/N=C2\NC(=O)NC2=C(Cl)Cl)C1`, for which the growth is 110% in assay [1]; 107% in assay [2]; 114% in assay [3]; 34.1% in assay [4]; 111% in assay [5]; 121% in assay [6].
On to `COc1cccc(-c2nn(-c3ccccc3)cc2-c2ccnc(N3CCN(C(=O)Nc4ccc(F)cc4)CC3)c2)c1`, for which the growth in assay [1] is 45.8%; in assay [2], 49.9%; in assay [3], 74.1%; in assay [4], 57.7%; in assay [5] it was 54.9%; in assay [6] it was 95.4%.
For `Cc1cc(=O)oc2cc(OCCCOc3ccc(/C=C/C(=O)Nc4ccc(Cl)cc4)cc3)ccc12`, the growth in assay [1] was 64.4%; in assay [2] it was 61.1%; in assay [3], 27.2%; in assay [4], 35.1%; in assay [5] it was 64.8%; in assay [6], 69.6%.
`CC1=C(C)C(=O)C(Nc2ccccc2)=C(Cl)C1=O`: the growth in assay [1] is 114%; in assay [2] it was 102%; in assay [3] it was 96.5%; in assay [4] it was 90.7%; in assay [5], 79.1%.
Regarding `O=C(N/N=C/c1ccc([N+](=O)[O-])o1)c1[nH]c2ccc(Br)cc2c1-c1ccccc1`, the growth in assay [1] was -32.1% (active); in assay [2] it was -40.8% (active); in assay [3] it was 10.5%; in assay [4], 7.95% (active); in assay [5], -8.73% (active); in assay [6], 2.07% (active).
Take `CC(=O)Oc1ccccc1C(=O)Nc1ccc(C(=O)/C=C/c2ccncc2)cc1`: the growth was 57.1% in assay [1]; 18.2% in assay [2]; 0.322% (active) in assay [3]; 2.69% (active) in assay [4]; -72.5% (active) in assay [5]; 13.3% in assay [6].
For the molecule `Cc1sc2nc(NCc3ccccc3Cl)[nH]c(=O)c2c1C`, the growth in assay [1] was 99.8%; in assay [2] it was 92.6%; in assay [3] it was 102%; in assay [4] it was 80.6%; in assay [5], 49.7%; in assay [6], 115%.
Regarding `CS(=O)(=O)c1ccc(-c2nc3ccccn3c2/C=N/Nc2nc(-c3ccc(Br)cc3)cs2)cc1`, the growth was 114% in assay [1]; 97.2% in assay [2]; 98.2% in assay [3]; 92.4% in assay [4]; 101% in assay [5]; 120% in assay [6].
For the molecule `O=c1/c(=C\c2ccc(-c3ccccc3)o2)sc2nc(-c3ccccc3)nn12`, the growth was 119% in assay [1]; 101% in assay [2]; 104% in assay [3]; 99.1% in assay [4]; 103% in assay [5]; 113% in assay [6].
For `N#Cc1c(-c2ccc(Cl)cc2)nc2c(-c3ccccc3)c(Nc3ccccc3)nn2c1N`, the growth was 94.4% in assay [1]; 58.7% in assay [2]; 40.6% in assay [3]; 47.9% in assay [4]; 20.7% in assay [5]; 90.7% in assay [6].
With `COc1cc(-c2nc3ccc(-c4nnc(SCC(=O)Nc5ccc(C(C)=O)cc5)o4)cc3[nH]2)cc(OC)c1OC`, the growth in assay [1] was 108%; in assay [2], 108%; in assay [3], 101%; in assay [4] it was 92.6%; in assay [5], 106%; in assay [6], 112%.
In the case of `CC(=O)c1ccc(Nc2nc(SC(C)C)nc(-c3ccccc3)c2C#N)cc1`, the growth in assay [1] is 118%; in assay [2], 102%; in assay [3], 98.6%; in assay [4] it was 90.6%; in assay [5], 97.5%; in assay [6], 123%.
As to `Cc1cccc2sc(/N=C(\N)C(Br)Br)nc12`, the growth is 30.2% in assay [1]; 12.3% in assay [2]; -40.2% (active) in assay [3]; -13.3% (active) in assay [4]; -29.1% (active) in assay [5]; 4.99% (active) in assay [6].
For the molecule `NC(=O)c1cc(-c2ccc3ncnc(N4CCc5cc(F)c(Cl)cc54)c3c2)cnc1N`, the growth in assay [1] is -13.5% (active); in assay [2], 25.2%; in assay [3], 35.9%; in assay [4], 11%; in assay [5], 19.3%; in assay [6] it was 37.5%.
As to `Cn1ccnc1C(=O)/C=C/c1ccc(NC(=O)Nc2ccc(Cl)cc2)cc1`, the growth was 63.6% in assay [1]; 75% in assay [2]; 71% in assay [3]; 38.1% in assay [4]; 25% in assay [5]; 90.2% in assay [6].
As for `Clc1ccc2oc3c(OCCCn4ccnc4)c4ccccc4nc3c2c1`, the growth in assay [1] is 95.7%; in assay [2], 64.6%; in assay [3], 36.1%; in assay [4], 63.2%; in assay [5], 28.9%; in assay [6], 72.1%.
On to `CS(=O)(=O)c1ccc(-n2cc(/C=C/C(=O)c3ccc(NC(=O)CO[N+](=O)[O-])cc3)c(-c3ccc(Cl)cc3)n2)cc1`, for which the growth in assay [1] was 103%; in assay [2], 104%; in assay [3], 114%; in assay [4], 84.4%; in assay [5], 103%; in assay [6] it was 93.4%.
Consider `CCOc1ccc([C@H]2C(C(=O)c3ccc(Cl)cc3)C3(N[C@@H]2c2ccccc2)C(=O)Nc2ccc(Br)cc23)cc1` (some centres not stated), for which the growth in assay [1] is 71.9%; in assay [2], 28.5%; in assay [3] it was 24.6%; in assay [4], 9.08% (active); in assay [5], 4.78% (active); in assay [6] it was 0.672% (active).
Consider `COc1cc2cc(Oc3ccc(NC(=O)c4cccc(C(F)(F)F)c4)cc3)c(C)nc2cc1OCCN1CCCCC1`, for which the growth is 98.7% in assay [1]; -86.6% (active) in assay [2]; -71.7% (active) in assay [3]; 12.7% in assay [4]; 0.649% (active) in assay [5]; -17.7% (active) in assay [6].
Take `O=C1c2c(c3c4cccnc4[nH]c3c3ccc4ccccc4c23)C(=O)N1CCO`: the growth in assay [1] is 86.8%; in assay [2], 85.1%; in assay [3], 57.6%; in assay [4], 30.2%; in assay [5], 60.2%; in assay [6], 101%.
As for `N=C1CC(=O)NN1C(=O)CSc1nc2sc3c(c2c(=O)n1-c1ccc(Cl)cc1)CCCC3`, the growth in assay [1] was 102%; in assay [2], 106%; in assay [3], 98%; in assay [4], 91.8%; in assay [5], 99%; in assay [6] it was 116%.
In the case of `COC(=O)C(C)NS(=O)(=O)/N=C1\NC(=O)NC1=C(Cl)Cl` (configuration not stated), the growth in assay [1] is 109%; in assay [2] it was 105%; in assay [3], 124%; in assay [4], 98%; in assay [5], 102%; in assay [6], 113%.
Regarding `CC(C)NC(=O)c1cc(-c2ccc(NC(=O)Nc3ccc(N4CCOCC4)c(C(F)(F)F)c3)cc2)nc2cccnc12`, the growth in assay [1] is 66.7%; in assay [2] it was 67.9%; in assay [3], 79.7%; in assay [4] it was 37.2%; in assay [5], 63.9%; in assay [6], 106%.
As to `Cc1nc(-c2cc3ccccc3oc2=O)ccc1C(=O)/C=C/c1ccc(Cl)c(Cl)c1`, the growth in assay [1] was 108%; in assay [2] it was 103%; in assay [3], 101%; in assay [4], 86.3%; in assay [5] it was 103%; in assay [6], 107%.
For `O=C1/C(=C/C2=Cc3ccccc3OC2)SC(=S)N1c1ccc(F)cc1`, the growth in assay [1] was 100%; in assay [2], 101%; in assay [3] it was 107%; in assay [4], 90.6%; in assay [5], 99.1%; in assay [6], 107%.
For `CNC(=O)c1cc(-c2ccc(NC(=O)Nc3ccc(N4CCOCC4)c(C(F)(F)F)c3)cc2)nc2cccnc12`, the growth is 84.8% in assay [1]; 72.6% in assay [2]; 72.3% in assay [3]; 12.3% in assay [4]; 52.3% in assay [5]; 79.9% in assay [6].
Consider `O=C1C2=C(C(=O)c3c(O)cccc31)C(c1ccco1)c1sc(=O)[nH]c1S2` (configuration not stated), for which the growth in assay [1] was -96.8% (active); in assay [2], -45.3% (active); in assay [3], 13%; in assay [4], -14.2% (active); in assay [5], -2.88% (active); in assay [6] it was 4.16% (active).
For the molecule `NS(=O)(=O)c1ccc(Nc2nc(SCC(=O)c3ccc(Cl)cc3)nc3ccccc23)cc1`, the growth in assay [1] is 112%; in assay [2], 97.5%; in assay [3], 93.3%; in assay [4], 83%; in assay [5], 101%; in assay [6], 123%.
Turning to `N[C@@H](Cc1cn(-c2c3ccccc3nc3ccccc23)nn1)C(=O)O`, the growth was 117% in assay [1]; 104% in assay [2]; 105% in assay [3]; 73.9% in assay [4]; 106% in assay [5]; 117% in assay [6].
With `CC(C)(C)OC(=O)N1C(=O)c2c(c3c4ccccc4[nH]c3c3ccc4ccccc4c23)C1=O`, the growth in assay [1] was 61.7%; in assay [2], 40.3%; in assay [3], 57.2%; in assay [4] it was 34.5%; in assay [5], 58.8%; in assay [6], 82.6%.
As to `CNC(=O)c1cc(-c2ccc(NC(=O)Nc3ccc(N4CCN(C)CC4)c(C(F)(F)F)c3)cc2)nc2cccnc12`, the growth in assay [1] was -81.4% (active); in assay [2], -93% (active); in assay [3], -81.2% (active); in assay [4] it was -100% (active); in assay [5], -98.4% (active); in assay [6] it was -94.9% (active).
On to `COc1cccc(N2CCN(c3ncnc4c3[nH]c3ccc(F)cc34)C[C@@H]2C)c1`, for which the growth in assay [1] is -97% (active); in assay [2], -75.4% (active); in assay [3], -3.32% (active); in assay [4], 0.969% (active); in assay [5] it was -35.9% (active); in assay [6], 16.7%.
In the case of `N#Cc1nc(-c2ccccc2)oc1N1CCC(CO)C1` (configuration not stated), the growth in assay [1] is 95.3%; in assay [2] it was 95.7%; in assay [3], 98.4%; in assay [4] it was 49.8%; in assay [5], 107%; in assay [6] it was 115%.
Consider `CCC/C=C/C=C/C(=O)N[C@@H](Cc1cc(F)cc(F)c1)C(=O)N[C@@H]1C(=O)N2CCC[C@H]2C(=O)N2CCCC[C@H]2C(=O)N[C@@H](C)C(=O)N2C[C@H](C)C[C@H]2C(=O)O[C@H]1C`, for which the growth in assay [1] was 11.5%; in assay [2], 17%; in assay [3], 32.5%; in assay [4], 15%; in assay [5], 13.4%; in assay [6] it was 24.1%. Further, the growth in assay [7] is 33.3%.

Source of the values: PubChem BioAssay (NCI).
